KB-3-1 tox = KB-3-1 parental cell cytotoxicity; KB-3-1 viability, CellTiter-Glo ATP luminescence, 72 h; Potency, µM (highest dose often 46.1 µM), most hits filed as cytotoxic; 400,000 compounds, 1.4% hits; AID 1347075; note: % is set by controls: 0 for no effect and ±100 for the full control effect; nearly all actives have a fitted effect of over 60% in size
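Cells are dispensed, compounds pinned in, plates held at 37 °C for 72 h, then CellTiter-Glo is added and luminescence read after 10 minutes. Cell line: parental KB-3-1 in phenol-red-free DMEM, 10% FBS.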
MCF10A rerep = induces DNA re-replication in MCF 10a normal breast cells; MCF 10A DNA re-replication, Hoechst nuclear intensity, 48 h; Potency, µM (series often up to 46.1 µM), inactives show at the highest dose activity, positive = re-replication, most hits filed as activators; 350,000 compounds, 2.9% hits; note: % of control where 0% means no effect; nearly all actives have a fitted effect of over 50% in size
PTAP TSG101 blk = blocks PTAP/TSG101 interaction to inhibit HIV-1 budding; Q99816; Fluorescence polarization, FITC-PTAP peptide / Tsg101 binding; Potency, µM (titrated, usually from 115 µM), inactives show at the top dose activity change, negative = inhibition, most hits filed as inhibitors; 340,000 tested, under 10 active; AID 493005; active = well fitted inhibition curve with a large enough effect in the main read-out, with a control signal flat, not every such curve was filed as active; inconclusive = small, poorly fitted or top-dose-only effect, or effect the other way, or a change in a side signal; inactive = no such curve, though single readings can be large or run the other way; note: % of control where 0% means no effect
Target sequence (Q99816 whole entry, looked up): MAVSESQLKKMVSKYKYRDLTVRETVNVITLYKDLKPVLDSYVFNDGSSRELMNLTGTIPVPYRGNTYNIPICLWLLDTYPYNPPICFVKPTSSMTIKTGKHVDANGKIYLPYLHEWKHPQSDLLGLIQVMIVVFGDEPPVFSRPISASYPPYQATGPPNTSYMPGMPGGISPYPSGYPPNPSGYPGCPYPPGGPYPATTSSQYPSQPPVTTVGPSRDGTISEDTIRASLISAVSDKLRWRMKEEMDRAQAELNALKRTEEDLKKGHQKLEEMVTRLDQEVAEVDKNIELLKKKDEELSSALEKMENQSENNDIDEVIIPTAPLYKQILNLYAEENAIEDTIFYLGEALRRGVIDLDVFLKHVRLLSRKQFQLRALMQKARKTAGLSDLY
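Fluorescence polarization binding of Tsg101 binding domain (10 uM final) to FITC-labeled PTAP peptide (50 nM final) in HEPES pH 7.5 buffer with NaCl, Tween 20, EDTA, TCEP. Compounds added before peptide; binding 20 min at RT.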
KB-V1 cytotox = KB-V1 MDR subline cytotoxicity. Potency, µM (top dose mostly 46.1 µM), most hits filed as cytotoxic. 400,000 compounds, 3.4% hits. KB-V1 MDR cells viability, CellTiter-Glo, 72 h; note: % is set by controls: 0 for no effect and ±100 for the full control effect; nearly all actives have a fitted effect of over 60% in size
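Compound-treated KB-V1 multidrug-resistant cells, 72 h, 37 degrees C; viability by CellTiter-Glo. Fitted qHTS curves give the values.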
SW480 rerep = DNA re-replication induction in SW480 cells | SW480 DNA re-replication, Hoechst DNA content imaging, 48 h | AID 624297 | Potency, µM (titrated, usually from 46.1 µM), for the others: top-dose re-replication activation, actives largely listed as activators | 340,000 compounds, 1.8% hits; note: % of control where 0% means no effect; nearly all actives have a fitted effect of over 55% in size
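Cells (250 per well) received 23 nL compound or DMSO by pin tool and were kept 48 hr at 37 C, 5% CO2. Nuclei were then stained with Hoechst for 40 min and scanned for DNA content.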
RGS4 inhibitor = inhibitors of human regulator of G protein signaling 4; 390,000 compounds, 0.039% hits; P49798; Transcreener GDP fluorescence polarization, RGS4-accelerated GTP hydrolysis; AID 504845; Potency, µM (titrated, usually from 114 µM), for inactives: at the highest dose activity change, negative = inhibition, most hits filed as inhibitors; note: % is set by controls: 0 for no effect and ±100 for the full control effect; nearly all actives have a fitted effect of over 75% in size
Target sequence (P49798 whole entry, looked up): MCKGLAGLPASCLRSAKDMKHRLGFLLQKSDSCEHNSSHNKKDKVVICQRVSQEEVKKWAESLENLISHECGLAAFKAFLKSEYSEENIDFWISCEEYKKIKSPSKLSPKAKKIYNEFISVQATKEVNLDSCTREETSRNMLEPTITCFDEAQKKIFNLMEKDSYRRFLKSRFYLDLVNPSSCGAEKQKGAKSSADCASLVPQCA
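MLSMR compounds (23 nl, pin-transferred) preincubated 10 min at room temperature with a 500nM (2x) first reagent, then RGS4 at 900nM (2x) plus Transcreener GDP mix added; fluorescence polarization (620/688 nm) read before and after 90 min at 30 °C.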
Numbers without * were called inactive; i = inactive; u = inconclusive; x = no result given; ! = not confirmed by another sample; [ ] = dose if it differs, or a comment. Sampled rows, rich in hits. Any-hit rate of the full collection: about 6.6%. Unless noted, calls come from the whole dose curve; as a rule, active = well fitted curve in the direction sought with a large enough effect; inconclusive = small, poorly fitted or top-dose-only effect, or another doubt; inactive = no such curve, though single readings can be large; an effect the other way counts as inactive or inconclusive. Potency is the fitted concentration of half-maximal effect.

SMILES	KB-3-1 tox	MCF10A rerep	PTAP TSG101 blk	KB-V1 cytotox	SW480 rerep	RGS4 inhibitor
O=C(N=Nc1c(O)[nH]c2ccccc12)c1cccc(S(=O)(=O)Nc2ccccc2Cl)c1	i	1%	-3%	i	-85%	u
C=C1CC(COc2ccc3c(C)c(Cl)c(=O)oc3c2)(c2ccccc2)OC1=O (centres undefined)	u	4.6µM*	-4%	u	u	u
CN(C)S(=O)(=O)c1ccc(NC(=O)Cn2nc(-c3ccc4c(c3)OCCO4)ccc2=O)cc1	u	70%	0%	u	18µM*	-15%
COc1ccc2c(C)c(Cl)c(=O)oc2c1	i	0%	-6%	i	1%	-9%
O=S(=O)(Nc1cccc2ncccc12)c1cccs1	u	16µM*	-1%	u	6.5µM*	4%
COCCNC(=O)c1c(N)n(-c2ccccc2)c2nc3ccccc3nc12	i	u	-2%	i	21µM*	13%
Cc1cc(C)cc(NC(=O)c2cc(S(=O)(=O)NCCC3=CCCCC3)ccc2F)c1	i	x	x	u	x	-7%
Cc1cc(C)cc(C(=O)N2CC(=O)Nc3ccc(C)cc3C2c2ccccc2)c1 (centres undefined)	i	x	x	i	x	6%
CCN(c1ccccc1)S(=O)(=O)c1ccc(N)c(OC)c1	16µM*	18µM*	-6%	23µM*	11µM*	-16%
Cc1ccc2nc(-c3ccccc3)c(CN3CCSCC3)n2c1	i	4%	1%	u	0%	2%
O=C(Nc1ncc(Cc2ccccc2)s1)C1CCN(C(=O)c2ccco2)CC1	i	x	x	i	x	-16%
COc1ccc(C2CC(c3ccccc3F)=NN2c2ccc(S(N)(=O)=O)cc2)cc1 (centres undefined)	i	2.1µM*	-1%	i	0.92µM*	-7%
COc1ccc(NC(=O)CN(c2ccc(C)cc2)S(=O)(=O)c2c(C)nn(C)c2C)cc1OC	u	4%	-1%	13µM*	0%	-11%
O=C1/C(=C\c2cccc(O)c2O)SC(=S)N1Cc1ccccc1	u	u	2%	u	18µM*	-48%[56.9 µM]
CCc1nnc(SC(CC)C(=O)Nc2cccc(OC)c2)c2cc3oc(C)cc3n12 (centres undefined)	x	x	x	x	x	-4%
COc1ccc(-n2nc(C(=O)N3CCC(C)CC3)c3c4ccccc4n(C)c3c2=O)cc1Cl	i	x	x	i	x	14%
COc1ccc(CN2CCN(C(=O)c3ccc(S(=O)(=O)N4CCCCCC4)cc3)CC2)cc1F	23µM*	11%	-1%	u	0%	3%
O=C(NC1CCCCC1)C(c1ccncc1)N(Cc1ccccc1)C(=O)c1ccc(-c2ccccc2)[nH]1 (centres undefined)	u	u	-5%	23µM*	u	-17%
Cc1csc(NC(=O)CSc2nc3ccccc3s2)n1	i	5%	-6%	i	-9%	-18%
COc1ccc(Cc2nnc(SCC(=O)c3ccc(OC)cc3)o2)cc1	i	6.5µM*	1%	i	-20%	-8%
CC(=O)Nc1ccc(NC(=O)COc2c(C)cc(Br)cc2C)cc1	i	-35%	-1%	i	-40%	10%
O=C(NC1CCCCCCC1)C1c2ccccc2C(=O)N1Cc1cccs1 (centres undefined)	i	-2%	0%	i	22%	13%
CCOc1ccc(NC(=O)CN2CCN(Cc3ccccc3)S2(=O)=O)cc1	i	x	x	i	x	9%
CN(c1ccc(C(=O)N2CCCCCC2)cc1)S(=O)(=O)c1ccc(Cl)cc1	i	2%	x	23µM*	1%	8%
C=CCNC(=O)c1ccccc1NC(=O)c1ccc(Cl)c(S(=O)(=O)Nc2cc(C)ccc2C)c1	i	-2%	-3%	21µM*	-3%	-14%
SMILES	KB-3-1 tox	MCF10A rerep	PTAP TSG101 blk	KB-V1 cytotox	SW480 rerep	RGS4 inhibitor
O=C(Cn1ncc2ccsc2c1=O)N1CCN(c2ccc(Cl)cc2)CC1	u	x	x	21µM*	x	2%
COc1cccc(CNc2nc3cc(-c4ccc(C)cc4)sc3c(=O)n2C)c1OC	u	x	x	12µM*	x	x
Cc1ccc(N=Cc2nc(-c3ccc(C)cc3)oc2O)cc1	i	6.5µM*	0%	i	u	21%[56.9 µM]
COc1ccc(C(=O)/C=C/c2ccc(OC)c(CN3CCOCC3)c2)cc1	u	u	1%	15µM*	u	-12%
O=C(O)c1cccc(N/N=C/c2ccc(F)c(F)c2)c1	i	1%	-5%	i	-2%	-9%
Oc1ccc(Cc2ccccc2)c2cccnc12	23µM*	u	-3%	i	u	-2%
CCOC(=O)c1sc(NC(=O)CSc2nnnn2-c2ccc(C)cc2C)nc1C	i	u	2%	i	-6%[9.22 µM]	-5%
CC1CC(C)CN(C(=O)CSc2ncnc3sccc23)C1 (centres undefined)	i	12%	0%	21µM*	-5%	-39%
CCC1CN(C(=O)N2CCC(C(=O)NCCc3ccccc3Cl)CC2)c2cc(C)ccc2O1 (centres undefined)	x	x	x	x	x	-12%
CC(C)c1ccc(Nc2ncnc3c2c(-c2ccccc2)cn3-c2ccccc2)cc1	x	x	x	x	x	11%
O=C1[C@H](Cc2ccccc2)NCCCC[C@@H](c2ccc(Cl)cc2)N1Cc1ccc(Cl)cc1	12µM*!	u	-2%	u	u	9%
Cc1ccc(S(=O)(=O)NCC(=O)NCC(=O)OCc2c(F)cccc2Cl)cc1	i	9%	-8%	i	18µM*	23%
Cc1cc(C)cc(-n2c3ccc(NC(=O)Cc4cccc5ccccc45)cc3c(=O)n2C)c1	5.2µM*	x	x	u	x	x
COc1cc(C)ccc1OCCSc1nc2ccc(NC(=O)c3ccco3)cc2s1	i	x	x	u	x	-9%
CCN(CC)C(=O)c1sc2c(c1C)c(=O)n(-c1ccc(Cl)c(Cl)c1)c(=O)n2Cc1cc(=O)n2ccccc2n1	i	x	x	i	x	-37%

Assay outcomes from PubChem BioAssay.
